Calls of active or inactive are those of the source. The calls were made as follows: active = hit-call score of the fitted dose curve at least 0.9, where 1 is the maximum; inactive = score below 0.9.
Read-out: Interleukin-8 (IL8), CXCL8 (gene 3576)
Experiment: BSK_hDFCGF_IL8: BioMAP Diversity Plus: hDFCGF Assay for Interleukin-8 (IL8) Biomarker Activity (AID 2283058)
Conditions: primary human foreskin fibroblasts; actives raise or lower the signal
Summary of the method: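 Cells used are human skin primary fibroblasts. Chemical is added, cultures run 24 h, then IL-8 is quantified by ELISA, and gain or loss versus DMSO control is fitted in both directions.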

Row | Structure (SMILES) | outcome | AC50
1 | COc1cc(C=O)ccc1O | inactive | 
2 | CC=Cc1ccc(O)c(OC)c1 | inactive | 
3 | CCCCCCCCCCO | inactive | 
4 | CC(=O)Oc1ccccc1C(=O)O | inactive | 
5 | CCCCCCCC=O | inactive | 
6 | CCOC(=O)CCC(=O)OCC | inactive | 
7 | O=[N+]([O-])C(CO)(CO)CO | inactive | 
8 | NS(=O)(=O)c1cc2c(cc1Cl)NCNS2(=O)=O | inactive | 
9 | Cc1cc(NC(=O)C(=O)O)cc(C)c1Oc1ccc(O)c2c1CCC2 | inactive | 
10 | Cc1cccc(Nc2cc(Cl)nc(SCC(=O)O)n2)c1C | inactive | 
11 | CC(C)(C)c1cc(O)c(C(C)(C)C)cc1O | inactive | 
12 | CCCCN(CCCC)CCCC | inactive | 
13 | CN1CCCC1=O | inactive | 
14 | CCCCOC(=O)CCCCCCCCC(=O)OCCCC | inactive | 
15 | O=C(O)Cc1ccccc1Nc1c(Cl)cccc1Cl | inactive | 
16 | CCCCCCCCCCC | inactive | 
17 | Nc1ccc2c(c1)C(=O)c1ccccc1C2=O | inactive | 
18 | CCCCCCCCCCCCCCCCCC(=O)O | inactive | 
19 | Nc1ccccc1N | inactive | 
20 | O=C(N[C@@H](Cc1ccccc1)[C@@H](O)C(=O)N1C[C@@H](O)[C@@H](O)C1)c1cc2cc(Cl)ccc2[nH]1 | inactive | 
21 | CCCCCCCCCCCCCCCC | inactive | 
22 | Cc1ccc(N(C)C)cc1 | inactive | 
23 | Cc1c(C(=O)O)c(O)cc2c1C(=O)c1c(O)c([C@@H]3O[C@H](CO)[C@@H](O)[C@H](O)[C@H]3O)c(O)c(O)c1C2=O | inactive | 
24 | CCc1c(C(=O)NN2CCCCC2)nn(-c2ccc(Cl)cc2Cl)c1-c1ccc(Br)cc1 |  | 3.39 µM (active)
25 | c1cc(-c2ccncc2)ccn1 | inactive | 
26 | CC(=O)C(C)=CC1C(C)=CCCC1(C)C (stereo not drawn) | inactive | 
27 | COc1cc(S(=O)(=O)O)c(C)cc1N=Nc1c(O)ccc2cc(S(=O)(=O)O)ccc12 | inactive | 
28 | O=c1[nH]cc(F)c(=O)[nH]1 | inactive | 
29 | C[Si]1(C)O[Si](C)(C)O[Si](C)(C)O[Si](C)(C)O1 | inactive | 

Read-out: not listed separately
Experiment: BSK_hDFCGF_Proliferation: Cell Proliferation Assessment in the BioMAP Diversity Plus: hDFCGF Assay (AID 2283059);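 also: curves fitted for both rise and fall of signal versus DMSO baseline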
Conditions: primary human foreskin fibroblasts
Summary of the method: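 Sub-confluent human foreskin fibroblast cultures receive test chemical […]. Relative cell number is quantified by sulforhodamine B staining (0.1%, after 10% TCA fixation) at 560 nm, with bidirectional fitting referenced to DMSO.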

Row | Structure (SMILES) | outcome | AC50
30 | COc1cc(C=O)ccc1O | inactive | 
31 | CC=Cc1ccc(O)c(OC)c1 |  | 24.6 µM (active)
32 | CCCCCCCCCCO | inactive | 
33 | CC(=O)Oc1ccccc1C(=O)O | inactive | 
34 | CCCCCCCC=O | inactive | 
35 | CCOC(=O)CCC(=O)OCC | inactive | 
36 | O=[N+]([O-])C(CO)(CO)CO |  | 14.1 µM (active)
37 | NS(=O)(=O)c1cc2c(cc1Cl)NCNS2(=O)=O | inactive | 
38 | Cc1cc(NC(=O)C(=O)O)cc(C)c1Oc1ccc(O)c2c1CCC2 | inactive | 
39 | Cc1cccc(Nc2cc(Cl)nc(SCC(=O)O)n2)c1C | inactive | 
40 | CC(C)(C)c1cc(O)c(C(C)(C)C)cc1O |  | 29.1 µM (active)
41 | CCCCN(CCCC)CCCC | inactive | 
42 | CN1CCCC1=O | inactive | 
43 | CCCCOC(=O)CCCCCCCCC(=O)OCCCC | inactive | 
44 | O=C(O)Cc1ccccc1Nc1c(Cl)cccc1Cl |  | 20 µM (active)
45 | CCCCCCCCCCC | inactive | 
46 | Nc1ccc2c(c1)C(=O)c1ccccc1C2=O |  | 4.98 µM (active)
47 | CCCCCCCCCCCCCCCCCC(=O)O | inactive | 
48 | Nc1ccccc1N |  | 16 µM (active)
49 | O=C(N[C@@H](Cc1ccccc1)[C@@H](O)C(=O)N1C[C@@H](O)[C@@H](O)C1)c1cc2cc(Cl)ccc2[nH]1 | inactive | 
50 | CCCCCCCCCCCCCCCC | inactive | 
51 | Cc1ccc(N(C)C)cc1 | inactive | 
52 | Cc1c(C(=O)O)c(O)cc2c1C(=O)c1c(O)c([C@@H]3O[C@H](CO)[C@@H](O)[C@H](O)[C@H]3O)c(O)c(O)c1C2=O |  | 3.88 µM (active)
53 | CCc1c(C(=O)NN2CCCCC2)nn(-c2ccc(Cl)cc2Cl)c1-c1ccc(Br)cc1 |  | 1.73 µM (active)
54 | c1cc(-c2ccncc2)ccn1 | inactive | 
55 | CC(=O)C(C)=CC1C(C)=CCCC1(C)C (stereo not drawn) | inactive | 
56 | COc1cc(S(=O)(=O)O)c(C)cc1N=Nc1c(O)ccc2cc(S(=O)(=O)O)ccc12 | inactive | 
57 | O=c1[nH]cc(F)c(=O)[nH]1 |  | 9.52 µM (active)
58 | C[Si]1(C)O[Si](C)(C)O[Si](C)(C)O[Si](C)(C)O1 | inactive | 

Source: PubChem BioAssay (EPA / NIEHS)
